# Results reported in PubChem BioAssay (NCATS).
# Records with an inconclusive call do not appear. Where a call stands in place of a potency, no number is given. Active and inactive are the calls of the source. Unless noted, calls come from the whole dose curve; as a rule, active = well fitted curve in the direction sought with a large enough effect in the repeat runs; inconclusive = weak or mixed curves; inactive = no such curve, though single readings can be large; an effect the other way counts as inactive or inconclusive.
# Key:
# [1] = target: Calcium and integrin-binding protein 1 (Homo sapiens) (UniProt Q99828); assay: Primary qHTS for Identification of Calcium Integrin Binding Protein 1 (CIB1) Competitor (AID 1508620; active = well fitted curve in the direction sought with a large enough effect; an effect the other way counts as inactive or inconclusive;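 note: GST tagged CIB1 binding a fluorescein labelled alphaIIb integrin peptide tracer; top concentration of the series differs between compounds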)
# Chain of Calcium and integrin-binding protein 1 (Homo sapiens) (Q99828 whole entry, looked up): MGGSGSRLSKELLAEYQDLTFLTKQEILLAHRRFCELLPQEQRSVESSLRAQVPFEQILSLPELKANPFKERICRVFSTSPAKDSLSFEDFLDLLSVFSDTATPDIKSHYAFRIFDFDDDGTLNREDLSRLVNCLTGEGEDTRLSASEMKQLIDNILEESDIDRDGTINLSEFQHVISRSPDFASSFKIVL
# How it was run: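 CIB1-GST (1 uM final) and compound incubated 15 min at room temperature before adding FITC-alphaIIb peptide tracer (100 nM final). Competition for binding read by fluorescence polarization (ex 480, em 540) after another 15 min at room temperature.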
# [2] = target: Cytochrome P450 2D6 (Homo sapiens) (UniProt P10635); assay: Cytochrome P450 family 2 subfamily D member 6 (CYP2D6) small molecule antagonists: luciferase biochemical (cell-free) qHTS assay (AID 1645840); note: nearly all actives have a fitted effect of over 55% in size; note: potency is the fitted concentration of half-maximal effect
# Chain of Cytochrome P450 2D6 (Homo sapiens) (P10635 whole entry, looked up): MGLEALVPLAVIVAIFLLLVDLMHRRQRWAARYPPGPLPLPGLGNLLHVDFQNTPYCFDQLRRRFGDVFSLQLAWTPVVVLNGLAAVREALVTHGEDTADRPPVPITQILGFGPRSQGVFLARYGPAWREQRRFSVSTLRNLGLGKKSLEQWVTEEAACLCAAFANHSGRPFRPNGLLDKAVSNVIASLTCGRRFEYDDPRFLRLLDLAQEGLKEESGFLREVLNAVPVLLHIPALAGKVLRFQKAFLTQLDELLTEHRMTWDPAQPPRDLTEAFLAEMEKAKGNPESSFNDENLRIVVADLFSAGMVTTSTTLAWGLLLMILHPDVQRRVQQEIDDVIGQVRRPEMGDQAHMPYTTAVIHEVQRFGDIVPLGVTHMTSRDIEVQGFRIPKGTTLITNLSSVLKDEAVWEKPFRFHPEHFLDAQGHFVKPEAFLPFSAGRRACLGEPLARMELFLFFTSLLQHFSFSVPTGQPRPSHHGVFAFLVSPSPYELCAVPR
# How it was run: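 P450-Glo CYP2D6 system: proluciferin substrate converted by enzyme to luciferin, read by luminescence proportional to activity. Enzyme-substrate mix with compound 10 min at room temperature, then NADPH regeneration 1 h before detection reagent.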
# [3] = target: Cytochrome P450 2C9 (Homo sapiens) (UniProt P11712); assay: Cytochrome P450 family 2 subfamily C member 9 (CYP2C9) small molecule antagonists: luciferase biochemical (cell-free) qHTS assay (AID 1645842); note: nearly all actives have a fitted effect of over 55% in size; note: potency is the fitted concentration of half-maximal effect
# Chain of Cytochrome P450 2C9 (Homo sapiens) (P11712 whole entry, looked up): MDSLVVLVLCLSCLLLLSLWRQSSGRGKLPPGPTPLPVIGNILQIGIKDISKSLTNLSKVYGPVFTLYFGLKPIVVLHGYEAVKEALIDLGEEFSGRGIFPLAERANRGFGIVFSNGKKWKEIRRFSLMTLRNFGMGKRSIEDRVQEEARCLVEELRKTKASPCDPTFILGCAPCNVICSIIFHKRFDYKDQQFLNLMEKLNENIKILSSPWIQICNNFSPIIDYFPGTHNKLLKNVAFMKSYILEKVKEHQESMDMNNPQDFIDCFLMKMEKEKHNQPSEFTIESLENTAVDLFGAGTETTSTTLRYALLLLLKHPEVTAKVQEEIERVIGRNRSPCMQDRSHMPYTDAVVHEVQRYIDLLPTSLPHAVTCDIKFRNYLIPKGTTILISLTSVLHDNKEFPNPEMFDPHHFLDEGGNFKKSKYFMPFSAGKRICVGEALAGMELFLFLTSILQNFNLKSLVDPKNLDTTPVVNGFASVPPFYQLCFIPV
# How it was run: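 P450-Glo CYP2C9 system: proluciferin substrate with enzyme in mix containing 0.4% BSA, 10 min at room temperature, then NADPH regeneration solution added and incubated 1 h at 37C. Detection reagent stopped reaction; luminescence read after 20 min as RLU.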
SMILES,Potency [1],Potency [2],Potency [3]
COc1ccc(-c2cc3onc(-c4ccncc4)c3c(=O)n2C)cc1,inactive,9.52 µM (active),0.952 µM (active)
CC(=O)Nc1cccc(Nc2ncnc(N3CCC(OCc4ccc(OC(F)(F)F)cc4)CC3)n2)c1C,inactive,inactive,13.5 µM (active)
O=C(NCCCN1CCC2(CC1)OCc1ccccc12)[C@H]1CCCN1Cc1ccccc1,inactive,2.13 µM (active),inactive
O=C(c1ccc(Cl)cc1)N1CCN(c2ccnc3cc(Cl)ccc23)CC1,inactive,8.49 µM (active),8.49 µM (active)
O=C(Nc1ccccc1)N1CCC(Cc2cnc3ccccc3c2)CC1,inactive,26.8 µM (active),12 µM (active)
Clc1cccc(COc2cncc(N3CCNCC3)n2)c1,inactive,8.49 µM (active),inactive
CCOc1ccc(-n2c(C(C)N(Cc3cccnc3)C(=O)Cc3ccc(F)c(C(F)(F)F)c3)nc3ncccc3c2=O)cc1 (stereo not drawn),inactive,23.9 µM (active),4.77 µM (active)
COc1ccc(CN2CCN(C(=O)CCNC(=O)c3ccc(C(C)(C)C)cc3)CC2)cc1,inactive,15.1 µM (active),8.49 µM (active)
COc1ccc2c(c1)C(C(=O)N(Cc1ccc(N(C)C)cc1)c1ccc(C(C)C)cc1)CCC2 (stereo not drawn),inactive,inactive,5.35 µM (active)
O=C(CSc1nc2ccccc2c(=O)n1-c1ccccc1)Nc1ccc2c(c1)CCC2,inactive,inactive,2.68 µM (active)
C=CCCN1CCC2(CC1)CN(C(=O)c1c(F)cccc1F)c1ccc(Cl)cc12,inactive,0.019 µM (active),13.5 µM (active)
CCNc1nc(Nc2cc(F)c(C(=O)N3CCOCC3)cc2OC)ncc1C(F)(F)F,inactive,inactive,1.9 µM (active)
O=C(COc1ccc(C(=O)c2ccccc2)cc1)NC1CCN(Cc2ccccc2)CC1,inactive,0.338 µM (active),4.77 µM (active)
CNCc1cc(-c2ccccc2F)n(S(=O)(=O)c2cccnc2)c1,inactive,19 µM (active),inactive
NC(=O)c1nc(Nc2ccccc2)sc1NC(=O)C1CCCCC1,inactive,inactive,0.601 µM (active)
Cc1cn2c(n1)Cc1ccc(Cl)cc1C(c1ccc(N)cc1)=N2,inactive,16.9 µM (active),12 µM (active)

SMILES,Potency [1],Potency [2],Potency [3]
NC(N)=NC(=O)c1cnn(-c2cccc3ncccc23)c1C1CC1,inactive,inactive,inactive
Cc1cccc(-c2[nH]ncc2-c2ccnc3ccccc23)n1,inactive,inactive,9.52 µM (active)
Cc1nc(N2CCN(C(=O)c3ccco3)CC2)c2c3c(sc2n1)CCCC3,inactive,10.7 µM (active),4.77 µM (active)
CCCc1cc2c(N3CCN(C4=NCC(C)(C)S4)CC3)ncnc2s1,inactive,0.952 µM (active),inactive
O=C(Nc1ccc(N(Cc2ccsc2)C(=O)Cn2nnc3ccccc32)cc1)C1CC1,inactive,4.77 µM (active),1.51 µM (active)
CCOC(=O)CCNc1cc(N2CCc3ccccc3CC2)nc(-c2cccnc2)n1,inactive,10.7 µM (active),8.49 µM (active)
CCNC1(C(N)=O)CCN(c2ncnc3c2nc(-c2ccccc2Cl)n3-c2ccc(Cl)cc2)CC1,inactive,16.9 µM (active),2.13 µM (active)
Cc1cc2c(N3CCCC3)nc(N3CCCC3)nc2n1C,inactive,3.01 µM (active),15.1 µM (active)
O=C(OC1CN2CCC1CC2)N1CCc2ccccc2C1c1ccccc1 (stereo not drawn),inactive,19 µM (active),inactive
C[C@@H]1C[C@H](C)CN(CCC(=O)Nc2ccc(Br)cc2)C1,inactive,0.0674 µM (active),inactive
N#Cc1cccc(C(=O)Nc2cc(-c3ccccc3)nn2-c2ccccc2)c1,inactive,inactive,2.39 µM (active)
COc1cc(C(=O)NC(=S)Nc2cccc(NC(=O)c3ccccc3)c2)cc(OC)c1OC,inactive,inactive,3.79 µM (active)
Fc1ccc(-c2nc(-c3ccccc3F)[nH]c2-c2ccncc2)cc1,inactive,1.2 µM (active),1.69 µM (active)
COc1ccc(S(=O)(=O)Nc2c(C)cc(C)cc2C)cc1,inactive,inactive,2.39 µM (active)
CN(C)S(=O)(=O)c1ccc(NC(=S)N2CCC(C(O)(c3ccccc3)c3ccccc3)CC2)cc1,inactive,inactive,2.68 µM (active)
